In PubChem BioAssay (NCI):
The panel holds about 83,000 compounds, 20% with a hit somewhere; the sample as a whole holds those more often.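 Single-dose data. Exposure time 48 hours. Values below 10 considered active.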 Active and inactive are the calls of the source.

Legend:
Assay in all cases: NCI-60 one-dose screen, 48 h (100 = growth as untreated, 0 = no growth, -100 = all killed)
Details in all cases: 10 µM unless noted
DU-145 prostate = test system: DU-145 prostate
K-562 leukemia = test system: K-562 leukemia
MALME-3M melanoma = test system: MALME-3M melanoma
MDA-MB-231 breast = test system: MDA-MB-231 breast
RXF 393 renal = test system: RXF 393 renal
SF-268 CNS = test system: SF-268 CNS
SF-295 CNS = test system: SF-295 CNS
SF-539 CNS = test system: SF-539 CNS
UACC-257 melanoma = test system: UACC-257 melanoma
HCT-15 colon = test system: HCT-15 colon
HT29 colon = test system: HT29 colon
SNB-75 CNS = test system: SNB-75 CNS
SNB-19 CNS = test system: SNB-19 CNS
U251 CNS = test system: U251 CNS
PC-3 prostate = test system: PC-3 prostate
SK-MEL-5 melanoma = test system: SK-MEL-5 melanoma
UACC-62 melanoma = test system: UACC-62 melanoma
LOX IMVI melanoma = test system: LOX IMVI melanoma
M14 melanoma = test system: M14 melanoma

Measured: growth

O=C(Cn1nncc1CN1C(=O)CSC1=O)Nc1ccc(F)cc1
inactive: DU-145 prostate 105% | K-562 leukemia 104% | MALME-3M melanoma 97.5% | MDA-MB-231 breast 109% | RXF 393 renal 108% | SF-268 CNS 94.7% | SF-295 CNS 103% | SF-539 CNS 97.8% | UACC-257 melanoma 107% | HCT-15 colon 102% | HT29 colon 105% | SNB-75 CNS 85.9% | SNB-19 CNS 101% | U251 CNS 104% | PC-3 prostate 101% | SK-MEL-5 melanoma 99.5% | UACC-62 melanoma 93.5% | LOX IMVI melanoma 94.9%

CCCCNCCC(O)c1cc2ccc(C(F)(F)F)cc2c2cc(C(F)(F)F)ccc12 (configuration not stated)
active: DU-145 prostate -93.4% | K-562 leukemia -72.1% | MALME-3M melanoma -59.5% | MDA-MB-231 breast -73.3% | RXF 393 renal -90.8% | SF-268 CNS -88% | SF-539 CNS -81.8% | UACC-257 melanoma -75.5% | M14 melanoma -84.6% | HCT-15 colon -65.2% | HT29 colon -84.8% | SNB-75 CNS -90.5% | SNB-19 CNS -76.6% | U251 CNS -93.7% | PC-3 prostate -85.2% | SK-MEL-5 melanoma -87.6% | UACC-62 melanoma -84.3% | LOX IMVI melanoma -71.2%

CN1CCN(Cc2ccc(NC(=O)c3cccc(C#Cc4cnc(N)c5ncccc45)c3F)cc2C(F)(F)F)CC1
inactive: SF-268 CNS 67.2% | SF-295 CNS 85.3% | SNB-75 CNS 53.9% | PC-3 prostate 30.7% | SK-MEL-5 melanoma 44.1% | UACC-62 melanoma 55.5%
active: DU-145 prostate -72.4% | K-562 leukemia -19.7% | MALME-3M melanoma -78.9% | MDA-MB-231 breast -74.2% | RXF 393 renal -76.5% | SF-539 CNS -29% | UACC-257 melanoma -61.6% | M14 melanoma -76.4% | HCT-15 colon -57.2% | HT29 colon -55.5% | U251 CNS -88.2% | LOX IMVI melanoma -88.8%

Oc1c(-c2cc(C(F)(F)F)[nH]n2)cc(Cl)c(OCc2ccc(Cl)cc2)c1-c1ccc(Cl)c(C(F)(F)F)c1
inactive: DU-145 prostate 10.2% | SNB-19 CNS 18.6%
active: K-562 leukemia 5.9% | MALME-3M melanoma -30.5% | MDA-MB-231 breast -5.89% | RXF 393 renal -24.7% | SF-268 CNS -5.51% | SF-539 CNS -11.6% | UACC-257 melanoma -2.82% | M14 melanoma -21% | HCT-15 colon -11.5% | HT29 colon 6.96% | SNB-75 CNS -17.6% | U251 CNS 8.65% | PC-3 prostate 4.7% | SK-MEL-5 melanoma -60.2% | UACC-62 melanoma -17.3% | LOX IMVI melanoma 1.76%

CC(C)[C@H](CN)NC[C@H](C)NS(=O)(=O)c1ccc(C(C)(C)C)cc1
inactive: DU-145 prostate 105% | K-562 leukemia 85.7% | MALME-3M melanoma 97.8% | MDA-MB-231 breast 117% | RXF 393 renal 89.9% | SF-268 CNS 93.5% | SF-295 CNS 104% | SF-539 CNS 96.9% | UACC-257 melanoma 96.4% | HCT-15 colon 99.3% | HT29 colon 65.5% | SNB-75 CNS 84.2% | SNB-19 CNS 111% | U251 CNS 87.1% | PC-3 prostate 83.5% | SK-MEL-5 melanoma 86.8% | UACC-62 melanoma 111% | LOX IMVI melanoma 99.9%

COc1cccc2nc(Nc3cccc(NC(=O)c4cc(N5CCOCC5)cc(C(F)(F)F)c4)c3)ccc12
inactive: DU-145 prostate 59.9% | K-562 leukemia 45% | MALME-3M melanoma 91.3% | MDA-MB-231 breast 93.3% | RXF 393 renal 51.4% | SF-268 CNS 59.9% | SF-295 CNS 58.4% | SF-539 CNS 82% | UACC-257 melanoma 57.1% | M14 melanoma 52.5% | HCT-15 colon 48.2% | HT29 colon 43.4% | SNB-75 CNS 50.1% | U251 CNS 50.6% | PC-3 prostate 36.8% | SK-MEL-5 melanoma 42.7% | UACC-62 melanoma 71.4% | LOX IMVI melanoma 56%

COS(=O)(=O)CCN(CCOS(C)(=O)=O)S(C)(=O)=O
inactive: DU-145 prostate 105% | K-562 leukemia 76% | MALME-3M melanoma 98.9% | MDA-MB-231 breast 109% | RXF 393 renal 105% | SF-268 CNS 107% | SF-539 CNS 91.2% | UACC-257 melanoma 82.6% | M14 melanoma 94.3% | HCT-15 colon 95.4% | HT29 colon 85.4% | SNB-75 CNS 90.4% | SNB-19 CNS 107% | U251 CNS 96.8% | PC-3 prostate 94.8% | SK-MEL-5 melanoma 104% | UACC-62 melanoma 102% | LOX IMVI melanoma 96.5%

C=C(C)C1CCC2(C(=O)O)CCC3(C)C(CCC4C5(C)CCC(O)C(C)(C)C5CCC43C)C12 (configuration not stated)
active: DU-145 prostate -55.5% | K-562 leukemia -34.1% | MALME-3M melanoma -17.4% | MDA-MB-231 breast -8.05% | RXF 393 renal -68.8% | SF-295 CNS -14.8% | SF-539 CNS -54.1% | UACC-257 melanoma -17.2% | M14 melanoma -49.9% | HT29 colon -9.19% | SNB-75 CNS -24.8% | U251 CNS -45.3% | PC-3 prostate 8.63% | SK-MEL-5 melanoma -75.8% | LOX IMVI melanoma 8.78%
inactive: SF-268 CNS 16.3% | HCT-15 colon 26.9% | UACC-62 melanoma 50.5%

COc1ccc(NC(=O)c2ccc(C(F)(F)F)nc2Nc2ccc(Cl)cc2C)cc1Cl
inactive: K-562 leukemia 16.4% | MALME-3M melanoma 34.8% | RXF 393 renal 42.5% | SF-268 CNS 38.2% | SF-539 CNS 50.3% | UACC-257 melanoma 22% | HCT-15 colon 22.4% | HT29 colon 26.6% | SNB-75 CNS 35% | SNB-19 CNS 30% | U251 CNS 20.3% | PC-3 prostate 10.2% | SK-MEL-5 melanoma 28.2% | UACC-62 melanoma 15.3% | LOX IMVI melanoma 13.4%
active: DU-145 prostate 9.29% | MDA-MB-231 breast 7.34% | SF-295 CNS 3.72%
